Rows were chosen to be rich in hits. Some 12% of all compounds tested hit in one or more screens of this group.
Sfp PPTase inh – qHTS Assay for Inhibitors of Bacillus subtilis Sfp phosphopantetheinyl transferase (PPTase); 4'-phosphopantetheinyl transferase ffp (Bacillus subtilis), Q9F4F7; Biochemical Sfp PPTase activity, qHTS; Potency, µM, for inactives: largest response in the series, negative = inhibition, usual class: inhibitors; hit rate 3.5% among 310,000;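 further: the enzyme is Sfp with the accession as filed and its product quenches rhodamine fluorescence; 0% = enzyme reaction without inhibitor and -100% = no enzyme wells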
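Fluorescence-quenching assay: 15 nM Sfp-PPTase preincubated 15 min at room temperature with compound, then 5 uM rhodamine-CoA and 12.5 uM BHQ-2-labelled YbbR peptide added. Fluorescence (ex 525/em 598 nm) read at start and after 30 min; difference gives rate.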
HP1b binding inh – HTS for Inhibitors of HP1-beta Chromodomain Interactions with Methylated Histone Tails | AlphaScreen HP1-beta / biotin-H3K9me3 peptide binding | hit rate 0.56% among 390,000 | Potency, µM (doses to about 114 µM), inactives show at the highest dose activity change, negative = inhibition, hits mostly inhibitors | Chromobox protein homolog 1 (Homo sapiens), P83916; further: nearly all actives have a fitted effect of over 70% in size
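AlphaScreen: HP1-beta (50 nM) preformed 30 min with biotin-H3(1-18)K9me3 peptide (50 nM) in PBS pH 7.4, 0.01% Tween-20. Compound added for 30 min at RT, then streptavidin donor/nickel chelate acceptor beads (10 ug/mL) for 30 min.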
G9a block – qHTS Assay for Inhibitors of Histone Lysine Methyltransferase G9a; Histone-lysine N-methyltransferase EHMT2 (Homo sapiens), Q96KQ7; G9a H3K9 monomethylation, AlphaScreen, 2 h; Potency, µM (doses to about 102 µM), for inactives: at the highest dose activity, negative = inhibition, actives largely listed as inhibitors; hit rate 8.8% among 350,000; AID 504332, 2011; further: on the % scale 0 is the no-effect control and ±100 the full control effect; nearly all actives have a fitted effect of over 75% in size
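Compounds were preincubated with 20 nM G9a for 15 min, after which biotinylated H3K9 peptide (500 nM) and SAM (20 uM) started a 2 h room-temperature reaction. Monomethylated product was quantified by antibody-based AlphaScreen chemiluminescence.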
BAZ2B inh – qHTS Assay for Inhibitors of BAZ2B | AlphaScreen BAZ2B-H3K14Ac peptide displacement | Potency, µM (series often up to 114 µM), inactives show top-dose activity change, negative = inhibition, actives largely listed as inhibitors | hit rate 4.4% among 360,000; further: on the % scale 0 is the no-effect control and ±100 the full control effect; nearly all actives have a fitted effect of over 60% in size
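BAZ2B (50 nM) with biotin-H3(5-23)K14Ac peptide (50 nM) in PBS pH 7.4, 0.01% Tween-20, preformed 30 min, then compound 30 min at room temperature; top concentration 110uM. AlphaScreen streptavidin donor/nickel chelate acceptor beads (10 ug/mL final), 20 min dark, signal read.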
JMJD2A Tudor – qHTS Assay for Inhibitors of JMJD2A-Tudor Domain. Lysine-specific demethylase 4A (Homo sapiens), O75164. AlphaScreen JMJD2A-Tudor / H3K4me3 peptide binding. Potency, µM (doses to about 114 µM), without a hit: top-dose activity change, negative = inhibition, actives largely listed as inhibitors. hit rate 4.4% among 390,000. AID 504339, 2011; further: on the % scale 0 is the no-effect control and ±100 the full control effect; nearly all actives have a fitted effect of over 50% in size
* marks the source's active call; other numbers are inactive results; ? = inconclusive; · = no result shown; ! = repeats disagree; [ ] = another dose, or the depositor's remark. The call rests on the fitted dose curve; in most records, active means well fitted curve in the direction sought with a large enough effect; inconclusive means small, poorly fitted or top-dose-only effect, or another doubt; inactive means no such curve, though single readings can be large; an effect the other way counts as inactive or inconclusive. Potency means the concentration at half of the fitted maximal effect.

SMILES | Sfp PPTase inh | HP1b binding inh | G9a block | BAZ2B inh | JMJD2A Tudor
COC(=O)C1=C(CN2CCc3ccccc32)NC(=O)NC1c1cc(C)ccc1C (configuration not stated) | ? | 6.4% | ? | 50.1µM* | ?
O=C(Nc1ccc2nc3n(c(=O)c2c1)CCCCC3)C(=O)Nc1ccccc1F | · | 47.6% | 5.3%[59 µM] | -1.9% | -13.4%
CCOC(=O)C1=C(C)NC(SCC(=O)OC)=C(C#N)C1c1ccc(C(=O)OC)cc1 (configuration not stated) | 56.2µM* | 41.7% | ? | -16.0% | -11.2%
N#Cc1c(C(F)(F)F)cc(-c2cccs2)nc1SCc1ccc(Cl)nc1 | 22.4µM* | 34.0% | 9.4%[0.0925 µM] | 2.5% | 4.5%
NC(=O)c1ccc(N2CCN(c3ccc(O)cc3)CC2)c([N+](=O)[O-])c1 | 31.6µM* | 79.4µM* | ? | ? | 25.1µM*
CC(C)C[C@@H](NC(=O)[C@@H](Cc1ccccc1)NC(=O)c1cnccn1)B(O)O | 31.2% | · | 1.3%[12.7 µM] | · | ·
Cc1ccc(OCCCN(C)C)c(Br)c1 | 1.0% | ? | ? | 79.4µM* | 3.16µM*
O=C(Cc1ccc(Cl)cc1)NCCS(=O)(=O)N1CCN(c2ccccc2)CC1 | · | 0.6% | -0.7%[0.501 µM] | 9.4% | -16.8%
CC(Oc1cccc(Cl)c1)C(=O)Nc1cc(S(=O)(=O)N2CCOCC2)ccc1N1CCCC1 (configuration not stated) | · | 1.6% | ? | -2.4% | -7.9%
O=C1/C(=C/c2ccc(O)c(O)c2)SC(=S)N1Nc1ccccc1 | -7.7% | 7.08µM* | 10µM* | 3.55µM* | 10µM*
Cc1cc(C)c(C)c(OCCCCN(C)Cc2ccccc2)c1 | -29.8% | ? | 10µM* | 50.1µM* | 11.2µM*
Cc1ccc(OCc2nnc(SCC(=O)NCc3ccccc3)n2C)cc1 | 13.0% | 14.2% | 6.3%[12.7 µM] | -5.8% | -6.7%
CC(=O)Nc1cccc(/C(C)=N/NC(=O)c2cccc(S(=O)(=O)N3CCOCC3)c2)c1 | -5.6% | 11.3% | 1.5% | · | ?
C=CCn1c(COc2ccccc2F)nnc1SCC(=O)Nc1cc2oc3ccccc3c2cc1OC | 12.7% | 21.2% | 7.1% | -4.2% | -4.5%
O=C1CC(N2CCC(c3nc4ccccc4[nH]3)CC2)C(=O)N1c1ccccc1F (configuration not stated) | 8.4% | -4.2% | 35.5µM* | -22.2% | -18.9%
CN(C)CCCN(C(=O)COc1ccccc1)c1nc2ccc(F)cc2s1 | -10.1% | 31.5% | ? | · | -9.8%
COCC1CCCCN1C(=O)c1ccc(OC2CCN(Cc3ccccn3)CC2)cc1 (configuration not stated) | 4.1% | 17.7% | 2.6% | -38.5% | 25.1µM*
CN(Cc1n[nH]c(=S)n1C)S(=O)(=O)c1ccccc1 | 6.6% | 26.0% | · | 1.6% | 5.62µM*
CCOC(=O)C1=C(C)NC(=O)NC1c1ccc(-c2ccccc2F)o1 (configuration not stated) | 7.6% | 23.3% | -10.5%[59 µM] | 0.8% | -35.1%
CC(C)(C)c1ccc(Cn2nnc3c(=O)[nH]c(C4CCN(C(=O)c5ccco5)CC4)nc32)cc1 | -0.6% | -28.2% | ? | ? | 79.4µM*
CC(=O)Nc1sc(N/N=C\c2cccc(Cl)c2)nc1-c1cccs1 | -3.6% | ? | 10µM* | -32.1% | ?
CC(C)N1CCN(S(=O)(=O)c2ccccc2)c2ccccc21 | · | -6.8% | · | · | ?
CC(OC(=O)c1cccs1)C(=O)Nc1nc(-c2ccccc2)cs1 (configuration not stated) | 10.2% | 24.7% | 79.4µM* | 3.4% | 5.0%
Cc1cc(C)nc(NS(=O)(=O)c2cccs2)c1 | -7.8% | 8.3% | 56.2µM* | -3.7% | -6.2%
Oc1ccccc1C=NNC(=S)Nc1ccc(F)cc1 | · | 16.7% | · | · | 56.2µM*
SMILES | Sfp PPTase inh | HP1b binding inh | G9a block | BAZ2B inh | JMJD2A Tudor
COc1ccc(CN2CCC(C(=O)Nc3ccc(Oc4cccnc4)cc3)CC2)cc1 | 8.5% | 4.1% | 35.5µM* | -28.3% | -16.0%
O=C(Nc1ccc(Cc2ccncc2)cc1)c1cccc([N+](=O)[O-])c1 | ? | 4.1% | ? | ? | -33.8%
C#CCOCCOCCOCCNc1nc(N2CCN(C(=O)CCCCCCCCCCNC(=O)[C@H]([C@@H](C)CC)n3cc(CCCCCN)nn3)CC2)nc(N2CCN(C(=O)CCCCCCCCCCNC(=O)[C@H](CCCCN)n3cc(CCCC(=O)O)nn3)CC2)n1 | · | 10.6% | 3.0%[2.33 µM] | ? | ?
CCN1CCN(C(=S)Nc2ccc(Cl)c(Cl)c2)CC1 | -6.9% | 12.3% | ? | 2.8% | -24.2%
CCOc1ccc(-c2cc(N)n(S(=O)(=O)c3cccc4nsnc34)n2)cc1 | 3.4% | -11.8% | 22.4µM* | ? | ?
O=C(Cc1cccs1)Nc1nnc(SCc2cccc3ccccc23)s1 | 8.9% | 30.5% | 44.7µM* | ? | -28.8%
CC(=O)Nc1ccc(NC(=O)C(C)OC(=O)CC2CCCC2)cc1 (configuration not stated) | · | 7.7% | 10.3%[12.7 µM] | 12.7% | -10.3%
Cc1ccccc1N1C(=O)C(Cl)=C(N2CCCCCC2)C1=O | -26.2% | 278.6% | 133.9% | 127.0% | 84.8%
CNC(=S)N/N=C(\C)c1ccc2c(c1)OCCO2 | 50.1µM* | -1.4% | -11.7%[59 µM] | ? | -6.0%
Cc1nnc(SC(C)C(=O)Nc2ccc3ccccc3c2)n1C (configuration not stated) | · | 31.2% | ? | 11.4% | -4.2%
O=[N+]([O-])c1c(Nc2ccc(O)cc2)cc(Cl)c2nonc12 | 50.1µM* | -15.7% | 31.6µM* | ? | ?
Cc1ccccc1N/N=C/c1c(C)nc2ccccn12 | -6.7% | 10.2% | 35.5µM* | ? | ?
CSCC[C@H](NC(=O)N1CCn2c1nc1ccccc12)C(=O)NCc1ccco1 | -13.8% | ? | 79.4µM* | ? | 44.7µM*
Cc1ccc(NC(=O)CS(=O)CC(=O)NCCCc2ccccc2)cc1Cl (configuration not stated) | 9.9% | 48.2% | ? | -7.9% | -34.3%
COc1cccc(C(=O)Nc2ccccc2-c2nc3ccccc3s2)c1 | · | 125.0% | 24.9%[59 µM] | 0.0% | 37.7%
CCc1cc(S(N)(=O)=O)cc(CC)c1NC(C)=O | 28.1% | 38.3% | ? | -0.4% | -7.0%
N#Cc1ccc(Oc2nc(C#N)cc(-c3ccccc3)n2)cc1 | 39.8µM* | 17.8% | -5.8% | 2.9% | -24.3%
COc1ccc(OC)c(NC(=O)c2cccc(Cn3cc(Br)c([N+](=O)[O-])n3)c2)c1 | -11.7% | -6.6% | 2.51µM* | -11.1% | -27.1%
CSc1cccc(NC(=O)CCn2c(=O)c3cccn3c3cccnc32)c1 | -11.4% | 23.1% | -2.6%[59 µM] | -7.4% | -15.8%
CCOC(=O)C1=C(CN2CCN(c3ccc(OC)cc3)CC2)NC(=O)NC1c1ccc(OC)cc1 (configuration not stated) | · | -37.8% | 11.2µM* | 39.8µM* | 56.2µM*
CC(C)N(C(=O)CSc1nc2ccccc2n1Cc1ccccc1)C(C)C | 0.2% | 44.0% | -2.6%[59 µM] | 6.9% | 4.7%
CC(=O)OCC1(C)CN(c2ccccc2)N(C(=O)c2ccc(C(C)(C)C)cc2)C1=O (configuration not stated) | -11.3% | 62.9% | 39.8µM* | -24.1% | -18.3%
CCCN1C(=O)C(Cc2nc3ccccc3c(=O)n2-c2ccc(OC)cc2)c2cc(C)ccc21 (configuration not stated) | · | 0.7% | ? | ? | ?

Assay outcomes as filed in PubChem BioAssay.
